# Screening results (PubChem)
# The list is not random: actives were taken first. Their share in the collection is about 19%.
# MCF10A rerep = inducers of DNA re-replication in MCF 10A breast cells; AID 624296; Potency, µM (highest dose often 46.1 µM), usual class: activators; 2.9% of 350,000 active; MCF 10A DNA re-replication, Hoechst nuclear intensity, 48 h; also: nearly all actives have a fitted effect of over 50% in size
# TDP1 cell CPT = growth inhibition of DT40 Tdp1-/-;hTDP1 cells with camptothecin (screen for TDP1 inhibitors) | chicken DT40 Tdp1-/-;hTDP1 cells + 20 nM CPT, ATP luminescence, 48 h | Potency, µM (series often up to 46.2 µM), hits mostly inhibitors | 12% of 420,000 active; also: nearly all actives have a fitted effect of over 55% in size
#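 Chicken DT40 Tdp1-/- cells stably complemented with human TDP1 were seeded at 400 cells/well in medium containing 20 nM camptothecin, exposed to pin-transferred compounds, and grown at 37 °C for at least 48 hr. Viability was read as ATP luminescence.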
# IL-1B inflam inh = blocks inflammasome-driven IL-1 beta release. THP-1 LPS/ATP IL-1B secretion, AlphaLISA, 16 h; stronger effect = lower value. activity change, % at 57.5 µM. 4.7% of 360,000 active. AID 743279; in the data active = activity change below about -50%; inconclusive = mostly about -30% to -49%
#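 Secreted IL-1B measured by AlphaLISA bead assay after 16 h compound exposure of THP-1 cells; compounds (final up to 57.5 uM) added 1 h before LPS (250 ng/mL) and ATP (1.25 mM) stimulation; lower signal means less secretion.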
# Chronic BCR inh = chronic active BCR signaling inhibition; ABC-DLBCL IkBa-CBG/CBR reporter, luminescence ratio, 4 h; Potency, µM (doses to about 46.1 µM), hits mostly inhibitors; 0.05% of 340,000 active; AID 493014; active = well fitted inhibition curve with a large enough effect in the signal ratio, with a control signal flat, not every such curve was filed as active; inconclusive = small, poorly fitted or top-dose-only effect, or effect the other way, or a change in a side signal; the % refers to the signal ratio
#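 Cell line TMD8 (human ABC DLBCL), stably expressing tet-inducible CBG68-IkBa fusion and CBR; IMDM/0.5% FBS; cpd up to 46 uM; dox induction, 4 h, 37C/5% CO2; dual luminescence; green/red ratio; MG132 control.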
# SW480 rereplic = inducers of DNA re-replication in SW480 colon cancer cells. SW480 DNA re-replication, Hoechst DNA content imaging, 48 h. Potency, µM (doses to about 46.1 µM), usual class: activators. 1.8% of 340,000 active. AID 624297; also: nearly all actives have a fitted effect of over 55% in size
#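 Quantitative HTS format with DMSO vehicle controls; 48 hr drug incubation at 37 C, then 40 min Hoechst staining and scanning imager measurement at 405 nm excitation.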
# DT40 TDP1 no CPT = qHTS for Inhibitors of human tyrosyl-DNA phosphodiesterase 1 (TDP1): qHTS in cells in absence of CPT; DT40 Tdp1-/- hTDP1 cells, no CPT, ATP luminescence, 48 h; Potency, µM (highest dose often 46.2 µM), usual class: inhibitors; 15% of 420,000 active; AID 686978, 2013; also: nearly all actives have a fitted effect of over 55% in size
#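 Camptothecin absent (DMSO only). Human TDP1-complemented DT40 knockout cells, 400 cells/well, 37 °C for minimum 48 hr; ATP measured via CellTiter-Glo, 30 min dark incubation, luminescence.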
# Hits are given with their value; . = inactive; ? = inconclusive; / = no result given; ! = not confirmed by another sample; [ ] = remark or other dose. Unless noted, calls follow the shape of the dose curve; as a rule, active = well fitted curve in the direction sought with a large enough effect; inconclusive = small, poorly fitted or top-dose-only effect, or another doubt; inactive = no such curve, though single readings can be large; an effect the other way counts as inactive or inconclusive.
SMILES,MCF10A rerep,TDP1 cell CPT,IL-1B inflam inh,Chronic BCR inh,SW480 rereplic,DT40 TDP1 no CPT
CCN(CC)C(=O)N1CCN(c2c([N+](=O)[O-])c(=O)oc3ccccc23)CC1,.,.,.,.,.,?
Cc1ccc(-c2cc(C(=O)OCC(=O)c3ccccc3)c3cccc(Cl)c3n2)cc1,/,?,/,/,/,6.51µM
COCCNC(=O)C1CCC(CNS(=O)(=O)c2ccc3c(c2)CC(C)N3C(=O)C2CC2)CC1 (centres undefined),.,.,.,.,.,.
COc1ccc2c(c1)-c1nc(-n3ncc(C(=O)N(C)CC4CCCN(C)C4)c3C3CC3)ncc1CC2 (centres undefined),/,.,/,/,/,.
COc1ccc(Cc2c(-c3ccc(F)cc3)nc3c4ccccc4ccn23)c(C)c1,/,?,.,/,/,?
O=C(NNc1c2ccccc2nc2ccccc12)c1ccc(Cl)cc1,.,?,.,.,?,12µM
COc1ccc(C(=O)OC(C)C(=O)NC(C)CCc2ccccc2)cc1OC (centres undefined),.,.,.,.,.,?
CC(=O)c1cccc(NC(=O)c2ccc(-c3ccccc3[N+](=O)[O-])o2)c1,18µM,?,?,.,.,?
COc1ccccc1C(=O)Nc1sc2c(c1C(N)=O)CCCC2,.,.,.,.,.,.
O=c1c2ccccc2nc(-c2ccco2)n1CCc1ccc(O)cc1,?,?,.,.,.,5.8µM
CCN(CCN(C)C)C(=O)c1ccc2c(c1NCCO)C(=O)c1ccccc1C2=O,.,?,.,?,.,23.1µM
O=C(c1ccc(N2CCCC2)c([N+](=O)[O-])c1)N1CCN(S(=O)(=O)c2ccc(Cl)cc2)CC1,.,?,?,.,.,?
O=C(O)[C@H]1CCCN1,/,.,/,/,/,.
CSc1nc2c(c(-c3ccc(O)cc3)c1C#N)CCC2,26µM,.,.,.,.,?
CCC1(CC)C(=O)N(c2ccccc2)C(=N)N(c2ccccc2)C1=O,.,.,.,/,.,.
CCN=C1NN=C(c2c[nH]c3ccccc23)CS1,.,.,-106,.,.,.
COc1ccccc1N1CCN(c2ccc3cc(S(=O)(=O)N4CCCCC4)ccc3n2)CC1,?,13µM,.,.,.,7.3µM
COc1ccc(CCNC(=S)Nc2ccc(S(=O)(=O)Nc3ncccn3)cc2)cc1OC,.,.,.,.,?,.
CC1=NN(C(=O)Cc2ccccc2)C(O)(c2ccccc2)C1 (centres undefined),?,2.91µM,.,.,?,4.11µM
O=c1[nH][nH]c(C(F)(F)F)c1C=Nc1ccccc1,.,.,.,.,.,.
CN1CCC(=C2c3ccccc3C=Cc3ccccc32)CC1,?,29.9µM!,?,?,?,26.6µM!
CCOC(=O)C1=CCC(c2ccccc2C(F)(F)F)N(S(=O)(=O)c2ccc(C)cc2)C1 (centres undefined),/,23.1µM,.,/,/,23.1µM
O=C(NCCCN1CCOCC1)c1ccc2c(=O)n(Cc3cccc(Br)c3)c(=S)[nH]c2c1,.,.,-65,?,?,?
O=C(NCCc1ccccc1)c1ccc(Cn2c(SCc3ccc(F)cc3)nc3cccnc32)cc1,/,?,/,/,/,.
CN(C)S(=O)(=O)n1cc(/C=C(\NC(=O)c2ccccc2Cl)C(=O)N2CCCC2)c2ccccc21,.,.,.,?,.,.
SMILES,MCF10A rerep,TDP1 cell CPT,IL-1B inflam inh,Chronic BCR inh,SW480 rereplic,DT40 TDP1 no CPT
COc1ccccc1N1CCN(C(=O)C(C)NC(=O)c2cccc([N+](=O)[O-])c2)CC1 (centres undefined),.,?,.,.,.,?
CC1(C(=O)Nc2ccc3c(c2)OCCO3)CN(S(C)(=O)=O)CC(=O)N1CCc1ccc(O)cc1 (centres undefined),/,.,.,/,/,.
Cc1cc(C)cc(OCC(=O)N/N=C/c2ccc([N+](=O)[O-])o2)c1,?,.,-64,.,?,?
CN(C(=O)Cn1nc(Cc2cccnc2)c2ccccc2c1=O)c1cccc(C(F)(F)F)c1,/,.,/,/,/,.
COc1ccc(N(C(C)C(=O)NCCSCc2cccc(Cl)c2)S(C)(=O)=O)cc1 (centres undefined),.,?,.,.,.,?
O=S(=O)(O)CCCS(=O)(=O)O,.,.,/,/,.,.
Nc1nc2ccc(Cl)cc2cc1C(=O)NCc1ccc(Oc2ccccc2)cc1,/,0.65µM,.,/,/,1.3µM
Cc1ccc(Cn2c(=O)c3cccnc3n(CC(=O)Nc3cccc(C(F)(F)F)c3)c2=O)cc1,?,?,.,.,?,16.4µM
COc1ccccc1CNS(=O)(=O)c1cc(C(=O)N(C)Cc2cccnc2)c(Cl)cc1Cl,.,?,.,/,.,?
O=C(O)c1ccc(N/N=C/C2=C(N3CCOCC3)C(=C\c3ccccc3)/CC2)cc1,?,?,.,?,18µM,21µM
O=[N+]([O-])c1cc(/C=N/NC(=S)Nc2ccccc2Cl)ccc1Cl,?,?,-86,.,.,12µM
Cc1ccc2c(CN3CCN(C(=O)c4ccc(F)cc4)CC3)cc(=O)oc2c1,/,18.4µM,/,/,/,.
CC(C)c1ccc(NC(=O)CN2CCN(c3ccccn3)CC2)cc1,.,.,.,.,.,.
O=C(COC(=O)c1cnc(Cl)c(Cl)c1)Nc1ccc(S(=O)(=O)N2CCCC2)cc1,.,.,.,.,.,.
COCCCNC(=O)C[C@H]1C[C@H](C(=O)N2CCCCC2)[C@@]2(C)c3[nH]c4ccc(Cl)cc4c3CCN2C1=O,.,21µM,.,?,.,13µM
CCCc1nc2ccc(Cl)cn2c1Cc1ccsc1,/,20.6µM,.,/,/,13µM
CCC1CCCCN1CCCNC(=O)c1ccc2c(c1)N(Cc1ccc(F)cc1)C(=O)c1ccccc1S2=O (centres undefined),?,?,-58,?,?,?
Cc1ccc(Cn2nnc3c(=O)n(CC(=O)N4CCN(c5ccccc5)CC4)cnc32)cc1,?,20.6µM,?,.,.,?
CCN(C(=O)Cc1c(C(=O)O)n(CC)c2ccccc12)c1cccc(C(F)(F)F)c1,.,.,.,.,.,.
CCn1c(C(=O)NCc2ccccc2C)cc2oc3ccccc3c21,/,.,/,/,/,?
COC(=O)c1cc2sc(C)cc2n1Cc1cccc(OC)c1,/,?,/,/,/,23.1µM
Oc1ccc(C=NNc2ccccn2)c(O)c1,16.4µM,4.11µM,.,/,?,2.91µM
COC(=O)[C@@]12CCCCN1[C@H](c1ccc(-c3ccc(OC)cc3)c(OC)c1)[C@@H]1C(=O)N(C)C(=O)[C@@H]12,?,21µM,.,.,?,?
O=[N+]([O-])c1c(Nc2ccccc2O)cc(N2CCOCC2)c2nonc12,.,16µM,.,.,.,15µM
